Data published in PubChem BioAssay (NCI).
The panel holds about 83,000 compounds, 20% with a hit somewhere; the sample as a whole holds those more often.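 Interpretation: 100, growth as untreated; towards 0, rising growth inhibition; 0, no net growth; 0 to -100, cell death. Compounds scoring below 10 were considered active.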 Values without a mark were called inactive. Active and inactive are the calls of the source.

Experiments:
Assay in all cases: NCI-60 one-dose screen, 48 h (100 = growth as untreated, 0 = no growth, -100 = all killed)
Conditions in all cases: 10 µM unless noted
NCI-H23 lung = system: NCI-H23 lung
NCI-H226 lung = system: NCI-H226 lung
NCI-H322M lung = system: NCI-H322M lung
HOP-62 NSCLC = system: HOP-62 NSCLC
NCI-H460 lung = system: NCI-H460 lung
HOP-92 NSCLC = system: HOP-92 NSCLC
NCI-H522 lung = system: NCI-H522 lung
A549/ATCC NSCLC = system: A549/ATCC NSCLC
786-0 renal = system: 786-0 renal
COLO 205 colon = system: COLO 205 colon
DU-145 prostate = system: DU-145 prostate
K-562 leukemia = system: K-562 leukemia
MALME-3M melanoma = system: MALME-3M melanoma
MDA-MB-231 breast = system: MDA-MB-231 breast
RXF 393 renal = system: RXF 393 renal
SF-268 CNS = system: SF-268 CNS
SF-295 CNS = system: SF-295 CNS
SF-539 CNS = system: SF-539 CNS
UACC-257 melanoma = system: UACC-257 melanoma
M14 melanoma = system: M14 melanoma

Row | Structure (SMILES) | growth (NCI-H23 lung) [%] | growth (NCI-H226 lung) [%] | growth (NCI-H322M lung) [%] | growth (HOP-62 NSCLC) [%] | growth (NCI-H460 lung) | growth (HOP-92 NSCLC) [%] | growth (NCI-H522 lung) | growth (A549/ATCC NSCLC) [%] | growth (786-0 renal) [%] | growth (COLO 205 colon) | growth (DU-145 prostate) [%] | growth (K-562 leukemia) | growth (MALME-3M melanoma) [%] | growth (MDA-MB-231 breast) [%] | growth (RXF 393 renal) | growth (SF-268 CNS) [%] | growth (SF-295 CNS) [%] | growth (SF-539 CNS) | growth (UACC-257 melanoma) [%] | growth (M14 melanoma) [%]
1 | CCOC(=O)c1ccc(NC(C)=O)o1 | 105 | 95 | 108 | 86.3 | 87.2% | 103 | 95.2% | 76.2 | 105 | 106% | 111 | 84.3% | 107 | 105 | 102% | 100 | 98.5 | 105% | 80.2 | 106
2 | COC1OC(CO)C(OC)C(O)C1O (stereo not given) | 105 | 102 | 99.9 | 102 | 97.4% | 111 | 113% | 103 | 101 | 113% | 105 | 102% | 111 | 111 | 99.4% | 95.7 | 96.7 | 99% | 106 | 103
3 | Nc1ccc(F)cc1F | 103 | 94.8 | 97.4 | 109 | 105% | 77.4 | 102% | 105 | 98.6 | 110% | 110 | 107% | 111 | 93.7 | 92.2% | 109 | 104 | 94.3% | 111 | 101
4 | CC1(C)CC(=O)C=C(N)C1 | 88.1 | 103 | 106 | 103 | 121% | 109 | 89.6% | 94.8 | 106 | 134% | 128 | 146% | 155 | 104 | 94.4% | 110 | 98.7 | 127% | 87.2 | 102
5 | CC(C)N(CCCC#N)C(C)C | 104 | 114 | 104 | 98.6 | 105% | 85.8 | 108% | 93.9 | 100 | 110% | 107 | 104% | 109 | 102 | 103% | 103 | 100 | 97.9% | 89.2 | 107
6 | C=CCC(OC(C)=O)c1ccc(C(C)C)cc1 (stereo not given) | 108 | 106 | 120 | 109 | 106% | 86.7 | 86.6% | 92.3 | 108 | 122% | 118 | 108% | 124 | 122 | 113% | 110 | 126 | 104% | 105 | 114
7 | Cn1c(=O)c2[nH]c(CCCCC(=O)O)nc2n(C)c1=O | 114 | 118 | 101 | 108 | 116% | 88.9 | 96.2% | 103 | 114 | 103% | 110 | 109% | 115 | 110 | 127% | 99.2 | 123 | 106% | 103 | 111
8 | Cc1cc(C(=O)c2ccccc2)cc(C)c1O | 98.2 | 99.2 | 101 | 95.2 | 110% | 74.3 | 104% | 102 | 100 | 103% | 113 | 94.7% | 94.1 | 124 | 116% | 102 | 107 | 90.4% | 115 | 103
9 | Cc1ccc2[nH]c3ccccc3c2c1 | 96.9 | 103 | 99.6 | 113 | 99.7% | 100 | 101% | 102 | 93.9 | 109% | 104 | 89.8% | 95.2 | 111 | 112% | 103 | 103 | 101% | 104 | 110
10 | CCCCN(C=S)CCCC | 103 | 87.4 | 105 | 81.3 | 101% | 93.8 | 91.6% | 86.4 | 101 | 99.1% | 112 | 113% | 101 | 104 | 101% | 105 | 99.1 |  | 99.6 | 94.8
11 | CCCc1cccc(CCC)c1NC(=O)Nc1cc(Cl)cc(Cl)c1 | 101 | 98.1 | 96.8 | 104 | 118% | 98.8 | 85.7% | 93.8 | 93.9 | 120% | 107 | 100% | 87.5 | 90.2 | 116% | 94.9 | 109 | 92.4% | 86 | 101
12 | CC(c1ccccc1)N1C(=O)CSC1=S (stereo not given) | 51.2 | 83.2 | 74.9 | 59.2 | 0.475% (active) | 47.5 | -14.2% (active) | 78.8 | 21.2 | 1.28% (active) | 26.9 | 5.61% (active) | 79.3 | 29.9 | -25% (active) | 24.9 | 101 | -59.7% (active) | 55.3 | 28.7
13 | CC1=CC(=Nc2ccc(N(C)C)cc2)C=C(C)C1=O | 66.2 | 83.5 | 95.8 | 86 | 102% | 48.6 | 94.4% | 77.9 | 95 | -14.5% (active) | 101 | 75.1% | 92.6 | 64 | 65.1% | 88.6 | 97.3 |  | 77.5 | 91.9
14 | COC(c1ccc2c(c1)OCO2)C(C)Br (stereo not given) | 95.2 | 93.1 | 100 | 82.8 | 104% | 74.9 | 84.6% | 94 | 112 | 94.5% | 109 | 87.3% | 98.3 | 94.8 | 99.9% | 107 | 101 | 92.5% |  | 97.1
15 | O=C(Nc1ccc([N+](=O)[O-])cc1)C(=O)Nc1ccc([N+](=O)[O-])cc1 | 100 | 96.9 | 101 | 81 | 103% | 95.4 | 77.3% | 67.7 | 110 | 101% | 110 | 106% | 105 | 98.1 | 109% | 100 | 102 |  | 77.7 | 104
16 | COC(=O)c1ccccc1C(=O)c1c(C)cc(C)cc1C | 94.7 | 89.5 | 101 | 95.1 | 105% | 107 | 87.5% | 84.4 | 104 | 104% | 104 | 96.7% | 99.1 | 97.4 | 111% | 102 | 102 |  | 99.6 | 108
17 | C1CCc2onc(-c3noc4c3CCCCC4)c2CC1 | 110 | 123 | 102 | 101 | 140% | 93.6 | 95.8% | 102 | 103 | 118% | 118 | 103% | 106 | 114 | 139% | 92.9 | 99.5 | 104% | 107 | 112
